Assay outcomes: PubChem, National Center for Advancing Translational Sciences (NCATS)
Only some compounds are listed: those with a hit (about 1.9% of all), similar ones and a draw of the others.
ClpP mod: qHTS Assay for Activators of ClpP; ATP-dependent Clp protease proteolytic subunit (Bacillus subtilis (strain 168)), P80244; purified B. subtilis ClpP, FRET peptide cleavage, 20 min; Potency, µM (top dose mostly 57.5 µM), for inactives: top-dose activity change, negative = active; 1.9% of 340,000 active; active = well fitted falling curve with a large enough effect; inconclusive = small, poorly fitted or top-dose-only effect; inactive = no such curve, though single readings can be large or run the other way; note: potency is the fitted concentration of half-maximal effect; the source files actives as falling curves though it sought activators and does not explain the sign; nearly all actives have a fitted effect of over 65% in size
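Purified B. subtilis ClpP, 10 microg/mL final in Tris/HCl pH8 with KCl, BSA, glycerol and Tween-20, cleaved an Abz/nitrotyrosine-quenched decapeptide. Fluorescence (ex 320, em 430) was read at 0 and 20 min at room temperature. Delta was normalized to 5.8 microM ADEP and DMSO/no-enzyme controls.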
Epigenetic reg: regulators of epigenetic silencing causing reporter derepression in mouse cells | Potency, µM (titrated, usually from 53.9 µM), inactives show at the top dose GFP activation, most hits filed as activators | 0.2% of 280,000 active | murine LDR cells, GFP reporter derepression, 30 h; active = well fitted activation curve with a large enough effect; inconclusive = small, poorly fitted or top-dose-only effect; note: potency is the fitted concentration of half-maximal effect; % of control where 0% means no effect; nearly all actives have a fitted effect of over 60% in size
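Murine LDR cells carrying a silenced, genomically integrated CMV-driven GFP reporter were exposed to compound for 30 hours at 37 C. After PBS washes, GFP-positive cells (20–120 um objects) were counted by laser-scanning microplate cytometry.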
PINK1 expr mod: changes PINK1 expression. 0.2% of 410,000 active. PINK1 immunofluorescence, high-content cytometry, 24 h. Potency, µM (series often up to 76.6 µM), for inactives: at the highest dose activation (PINK1 increase), actives largely listed as activators; active = well fitted activation curve with a large enough effect; inconclusive = small, poorly fitted or top-dose-only effect; cell line not stated here; note: potency is the fitted concentration of half-maximal effect; % of control where 0% means no effect; nearly all actives have a fitted effect of over 65% in size
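Fluorescence from anti-PINK1 antibody, together with nuclear and cell stains, was scanned on a laser-scanning cytometer. Before staining, stable-line cells were incubated 24 hours with compounds at 5 concentrations; primary antibody 12 h at 10 degrees C.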
Menin-MLL FL inh: displaces fluorescein MLL peptide from human menin; Fluorescence polarization, fluorescein-MLL peptide displacement from menin; FP activity change, % at 61.4 µM; 290,000 tested, under 10 active; AID 1766; active = well fitted curve in the direction sought with a large enough effect in the polarisation, not every such curve was filed as active; inconclusive = small, poorly fitted or top-dose-only effect, or effect the other way, or a change in a side signal; inactive = no such curve, though single readings can be large or run the other way; the % refers to the polarisation; note: % of control where 0% means no effect
CXXC DNA block: inhibitors of human MLL CXXC domain-DNA interaction; MLL-CXXC / FITC-HOXA9 DNA fluorescence polarization; Potency, µM (doses to about 115 µM), for the others: top-dose activity change, negative = inhibition, most hits filed as inhibitors; 0.037% of 290,000 active; AID 2662; active = well fitted inhibition curve with a large enough effect in the polarisation, with a control signal flat, not every such curve was filed as active; inconclusive = small, poorly fitted or top-dose-only effect, or effect the other way, or a change in a side signal; inactive = no such curve, though single readings can be large or run the other way; the % refers to the polarisation; note: potency is the fitted concentration of half-maximal effect
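Steps: dispense CXXC domain solution (7 uM) → pin compounds or unlabeled HOX-A9 DNA control → 5 min ambient → add FLSN-HOX-A9 solution (50 nM) → spin → 30 min ambient → fluorescence polarization. Tris pH 7.5/NaCl/DTT/BSA buffer.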
Menin MLL FP TR: displaces Texas Red mutant MLL peptide from human menin; O00255; Menin + Texas Red MLL mutant peptide, fluorescence polarization; Potency, µM (highest dose often 61.6 µM), for the others: at the top dose FP activity change, negative = inhibition, usual class: inhibitors; 0.23% of 270,000 active; active = well fitted inhibition curve with a large enough effect in the polarisation, with a control signal flat, not every such curve was filed as active; inconclusive = small, poorly fitted or top-dose-only effect, or effect the other way, or a change in a side signal; inactive = no such curve, though single readings can be large or run the other way; the % refers to the polarisation; note: potency is the fitted concentration of half-maximal effect; % of control where 0% means no effect
Target sequence (O00255 whole entry, looked up): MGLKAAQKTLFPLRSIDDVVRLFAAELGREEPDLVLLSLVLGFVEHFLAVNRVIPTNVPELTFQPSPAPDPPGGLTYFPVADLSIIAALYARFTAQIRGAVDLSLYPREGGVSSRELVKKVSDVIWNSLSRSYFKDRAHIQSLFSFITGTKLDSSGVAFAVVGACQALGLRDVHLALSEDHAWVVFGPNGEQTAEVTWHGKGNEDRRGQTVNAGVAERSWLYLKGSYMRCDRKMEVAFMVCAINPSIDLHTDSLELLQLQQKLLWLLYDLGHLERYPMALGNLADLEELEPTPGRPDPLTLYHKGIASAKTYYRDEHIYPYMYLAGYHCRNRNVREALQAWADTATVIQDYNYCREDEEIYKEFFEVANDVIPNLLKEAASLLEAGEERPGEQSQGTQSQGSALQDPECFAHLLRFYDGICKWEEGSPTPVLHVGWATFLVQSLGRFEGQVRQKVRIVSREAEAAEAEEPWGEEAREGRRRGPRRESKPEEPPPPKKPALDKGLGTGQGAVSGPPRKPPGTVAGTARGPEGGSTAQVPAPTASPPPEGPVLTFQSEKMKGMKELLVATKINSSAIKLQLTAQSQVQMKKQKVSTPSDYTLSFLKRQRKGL
* = called active by the depositor; ? = inconclusive; / = not tested or not shown; [ ] = another dose, or the depositor's remark.

SMILES	ClpP mod	Epigenetic reg	PINK1 expr mod	Menin-MLL FL inh	CXXC DNA block	Menin MLL FP TR
Cc1ccc2nc(-c3ccccc3)cn2c1	14µM*	0%	0%	0	?	-11%
COc1ccc(/C=N/NC(=O)c2nc(Cl)c(Cl)c(N)c2Cl)cc1COc1ccc(F)cc1F	7.9µM*	0%	6%	1	17%	?
O=C(O)c1ccc(CN(c2ccccn2)S(=O)(=O)c2ccccc2)cc1	28µM*	-8%	-4%[38.3 µM]	5	-7%	3%
Cc1cc(C2=NNC(=NC3CC3)SC2)c(C)n1-c1ccccc1	-4%	0%	40µM*	0	11%	8%
Clc1ccc(Cn2c(/C=C/c3ccco3)nc3ccccc32)cc1	35µM*	0%	30%	9	6%	-1%
Cn1c(CCN2CCCCC2)nc2cc(NS(=O)(=O)c3ccccc3)ccc21	28µM*	-2%	5%	1	-2%	3%
Cc1cccc2c(C(O)c3cn(C)c4ccccc34)c[nH]c12 (stereo unspecified)	5%	/	/	/	/	/
Cc1ccc(-c2cc(C(F)(F)F)n3nc(-c4ccc(Cl)cc4)cc3n2)cc1	1%	0%	4%	/	/	/
CN(C)c1ccc(/C=C2\C=Cc3ccccc32)c(F)c1	1%	/	15%	/	/	/
COc1cccc(C(=O)NCC2Cc3c(F)ccc(-c4ncccn4)c3O2)c1OC (stereo unspecified)	/	/	0%	/	/	/
CCOC(=O)C(C(=O)Nc1cccc(C)n1)C1CCCCC1 (stereo unspecified)	-1%	1%	2%	-2	-1%	-9%[11.7 µM]
O=C(NCc1ccccc1Cl)c1cc2c(s1)-c1ccccc1SC2	25µM*	0%	-1%	/	/	/
CC1CCN(CCNC(=O)c2ccc(Cn3c(SCc4ccccc4)nc4cccnc43)cc2)CC1	16µM*	0%	0%	/	/	/
CCN(CC)c1ccc(/C=C/c2ccccn2)cc1	2%	/	/	/	/	/
COc1ccc2cc(/C=N/NC(=O)c3c(Cl)cnn3C)c(Cl)nc2c1	-23%	?	?	-7	?	-4%
CCOc1cc(/C=N/NC(=O)c2cc3c(ccc4ccccc43)o2)ccc1O	-11%	/	2%	/	16%	/
CCN1/C(=C/c2cc[n+](C)cc2)C=Cc2cc(C)ccc21	-11%	?	10µM*	33	-7%	-1%
CCc1nc(N2CCC(C)CC2)c2oc3ccccc3c2n1	32µM*	-1%	?	3	-5%	?
Cc1ccc(C(=O)Nc2ccc(-c3cn4cccnc4n3)cc2)cc1C	4%	-1%	4%	/	/	/
COc1ccc(CCCNC(=O)C2(C)Cc3c(-c4ccc(NC(C)=O)cc4)ccnc3O2)cc1 (stereo unspecified)	4%	/	3%	/	/	/
O=C(O)c1c[nH]c2c(C(F)(F)F)cccc2c1=O	-24%	0%	1%	-1	-12%	-8%
O=C(CCSCc1ccccc1)Nc1ccc2c(c1)OCCO2	-1%	0%	0%	2	-2%	-4%
COCCn1c(-c2ccccc2Cl)nc2c(c(=O)c3ccccc3n2C)c1=O	18µM*	0%	0%	0	26%	5%
CCCCc1c(O)c2ccccc2[nH]c1=O	25µM*	0%	-1%	2	9%	9%
O=C(Cc1nc2ccccc2[nH]1)c1cccc([N+](=O)[O-])c1	-7%	0%	14µM*	8	-17%	/
SMILES	ClpP mod	Epigenetic reg	PINK1 expr mod	Menin-MLL FL inh	CXXC DNA block	Menin MLL FP TR
Cc1cccnc1-c1cccc2c1OC(CNC(=O)C1CCCc3c1[nH]c1ccccc31)C2 (stereo unspecified)	/	/	1%	/	/	/
O=C(CSc1ccccc1)Nc1ccc(-c2nc3ccccc3[nH]2)cc1	-1%	1%	2%	1	18%	?
O=C(CC1N=C2c3ccccc3N=C(SCc3ccccc3Cl)N2C1=O)NCc1cccs1 (stereo unspecified)	-7%	-1%	0%	/	/	/
NC(=O)c1ccccc1N/C=C/C(=O)c1ccccc1	5%	-2%	/	8	3%	2%
Cc1ccc(-c2nnc(-c3ccc(Br)cc3)o2)o1	32µM*	-6%	4%[38.3 µM]	1	5%	10%
O=C(NCC1Cc2cccc(-c3cccnc3)c2O1)c1cc(-c2ccccc2)n[nH]1 (stereo unspecified)	/	/	0%	/	/	/
COC(=O)c1ccc(C(=O)OC)c(NC(=S)N2CCN(C)CC2)c1	/	-1%[10.1 µM]	0%	-3	-1%	-15%
O=C(Nc1ccccc1-c1nnc(SCc2ccccc2)o1)c1ccccc1	28µM*	6%	22%[38.3 µM]	5	4%	/
c1cncc(OC2CCN(Cc3ccc4c(c3)CN(Cc3ccc5c(c3)CCO5)CCO4)CC2)c1	/	/	0%	/	/	/
O=C(O)Cn1c(=O)n(Cc2ccccc2)c2ccccc21	-3%	/	4%	4	-13%	-9%
CCOC(=O)c1nn(-c2ccccc2)c2nc(-c3ccc(OC)cc3)c(C#N)c(=O)n12	-8%	1%	-1%	8	-7%	-13%
Cc1ccc(-c2cc(-c3n[nH]c(=S)o3)c3ccccc3n2)cc1	20%	-5%	9%	8	1%	?
CCOC(=O)N1CCN(c2ncnc3c2[nH]c2ccc(OC)cc23)CC1	25µM*	0%	0%	4	-1%	21%
CC(=O)Oc1ccc(-c2nc(-c3ccccc3)no2)cc1	1%	/	1%	/	/	/
Cc1c(C(=O)N2CCOc3ccccc3C2)sc2ncnc(NCCCN3CCOCC3)c12	/	/	0%	/	/	/
O=C(Nn1c(C2CCCCC2)nc2ccccc2c1=O)c1ccc(Cl)c([N+](=O)[O-])c1	/	-2%	-1%	5	-5%	?
C=CCOc1cccc(CNCCCN2CCOCC2)c1	14µM*	0%	0%	-1	17%	?
O=[N+]([O-])c1cc(C(F)(F)F)ccc1NCCCCNS(=O)(=O)c1ccc(Cl)cc1	2%	0%	?	11	-2%	5%
CCOC(=O)C1CCN(S(=O)(=O)c2ccc(C(C)=O)cc2)CC1	0%	-1%	11µM*	0	-13%	1%
COc1cc2c(cc1OC)C(c1ccc(N(C)C)cc1)CC(=O)N2 (stereo unspecified)	10µM*	1%	-4%	8	4%	3%
O=c1[nH]c2ccc(S(=O)(=O)N3CCN(C4CCCCC4)CC3)cc2[nH]c1=O	28µM*	-3%	7%[38.3 µM]	3	5%	2%
